Hits are enriched below; roughly 13% of the tested compounds scored in any of these assays.
Pf growth 48h – inhibits P. falciparum growth in the first generation, 48 h; P. falciparum luciferase growth in erythrocytes, 48 h; Potency, µM (highest dose often 28.7 µM), for inactives: at the top dose activity change, negative = inhibition, usual class: inhibitors; hit rate 5.9% among 310,000; also: potency is read from the fitted curve at half-maximal effect
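Growth was read as firefly luciferase luminescence after a 48 h, 37 C, 5% CO2 exposure of compounds to reporter-bearing P. falciparum cultures (0.1% parasitemia, 2% hematocrit final) in Albumax-supplemented RPMI 1640.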
HCV inh – blocks hepatitis C virus. AID 651820. Huh7.5.1 HCVcc-Cre infection, luciferase reporter, 44 h. hit rate 3.4% among 340,000. Potency, µM (doses to about 41.8 µM), inactives show at the top dose activity change, negative = inhibition, usual class: inhibitors; also: potency is read from the fitted curve at half-maximal effect
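A cell-based infection assay in which seeded cells (1,000 per well) receive test compound after 4 h, are inoculated with HCVcc-Cre at approximately 0.5 moi, and are incubated 44 h before luminescence detection.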
HCMV antiviral – human cytomegalovirus inhibition; HFF cells, HCMV-luciferase reporter, 72 h; hits give low values; activity change, negative = inhibition, % at 57.5 µM; hit rate 4.5% among 410,000; in the data active = activity change below about -60%; inconclusive = no clear call, values can overlap the other calls; inactive = above about -39%
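Inhibition of viral replication was scored as loss of reporter luminescence in HFFs infected with HCMV-luciferase (MOI 1 PFU/cell) for 72 h; compounds tested at 2 doses, normalized to buffer and Salinomycin controls.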
Pf growth 96h – inhibits malaria parasite growth, 96 h; P. falciparum luciferase reporter growth, 96 h; Potency, µM (highest dose often 28.7 µM), without a hit: at the top dose activity change, negative = inhibition, usual class: inhibitors; hit rate 6.9% among 320,000; also: potency is read from the fitted curve at half-maximal effect
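Luminescence readout: decreased luciferase signal marks inhibited growth of reporter-expressing P. falciparum in infected red cells (2% hematocrit, 0.05% parasitemia final), exposed to compound two generations (96 h, 37 C, 5% CO2).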
An asterisk follows results filed as active; ? = inconclusive; . = no result given. Unless noted, calls follow the shape of the dose curve; as a rule, active = well fitted inhibition curve with a large enough effect; inconclusive = small, poorly fitted or top-dose-only effect, or another doubt; inactive = no such curve, though single readings can be large or run the other way. % is scaled to controls: 0 for no effect and ±100 for the full control effect.

SMILES | Pf growth 48h | HCV inh | HCMV antiviral | Pf growth 96h
CCC1(OC(=O)CN)C(=O)OCc2c1cc1n(c2=O)Cc2cc3ccccc3nc2-1 (configuration not stated) | 1.7µM* | ? | . | 0.93µM*
CCc1nnc(NC(=O)CSc2nc(C)c3c(c2C#N)CCCC3)s1 | 81% | 11µM* | 56 | -9%
CCOC(=O)C1CCN(C(=O)C2COc3ccccc3C2)CC1 (configuration not stated) | . | . | -24 | .
Cc1cc2n(n1)C(c1ccccc1)Nc1ccccc1-2 (configuration not stated) | 22% | 25µM* | 19 | ?
O=C(CS(=O)CC(=O)N(c1cccc(F)c1)C(C(=O)NC1CCCCC1)c1ccco1)Nc1ccc(F)cc1 (configuration not stated) | ? | ? | 12 | ?
COc1ccccc1CNCc1ccc(OC)c2ccccc12 | . | -3% | -25 | .
COc1cccc(Nc2ccc3cc(S(=O)(=O)N4CCC(C)CC4)ccc3n2)c1 | . | . | -87* | .
Cc1ccc(/C=N/NC(=S)NCCc2ccccc2)s1 | 12µM* | -16% | -20 | ?
COc1cccc(C2CC(=O)Nc3cc(OC)c(OC)c(OC)c32)c1OC(C)C (configuration not stated) | . | . | -4 | .
Cn1c(-c2c(N)n(-c3ccccc3)c3nc4ccccc4nc23)nc2ccccc21 | 9.3µM* | 7% | 22 | 6.6µM*
O=S(=O)(c1ccccc1)N1CCN(CC2CC3C=CC2C3)CC1 (configuration not stated) | -7% | 15% | -102* | 7%
COC(=O)c1ccccc1C(=O)c1ccc(OCCN2CCCCC2)cc1 | -23% | . | . | -21%
CC[C@@]1(c2ccccc2OC)ON(c2ccccc2C(F)(F)F)C1=O | 0.59µM* | ? | ? | ?
CCN1CCN(c2nc(-c3ccncc3)nc3ccccc23)CC1 | 9.3µM* | . | . | 7.4µM*
CC1(OC(=O)C2CCCC2)C(=O)C=C2C=C(c3ccsc3)N(Cc3ccco3)C=C2C1=O (configuration not stated) | 12µM* | 13% | . | 13µM*
CCN1CCC(N(Cc2cccc(OC)c2)C(=O)Nc2cccc(C)c2C)CC1 | . | . | -13 | .
CCn1cc([N+](=O)[O-])c(C(=O)N2N=C(c3ccc(OC)cc3OC)CC2c2ccccc2O)n1 (configuration not stated) | ? | -7% | 24 | 10µM*
Cc1oc2c(cc(NS(=O)(=O)c3ccc(Br)cc3)c3ccccc32)c1C(=O)OCc1ccccc1 | . | . | 49 | .
O=C(CCc1nc2cccnc2n1Cc1ccccc1)NCc1cccc(Cl)c1 | . | . | -17 | .
COc1ccc(C[C@@H]2CN3C(=NC[C@@H]3C)N2CCNC(=O)c2ccc(C)c(Br)c2)cc1 | ? | -12% | -10 | 13µM*
N=c1c2c(-c3ccccc3)c(-c3ccccc3)oc2ncn1CCN1CCOCC1 | 7.4µM* | ? | 22 | 9.3µM*
CCc1ccc(-n2c(=O)c3c4c(sc3n(CC(=O)c3ccc(F)cc3)c2=O)CCC4)cc1 | . | . | -88* | .
COc1cccc(-c2nc(SCc3cc(=O)c4cc(Cl)ccc4[nH]3)n[nH]2)c1 | . | . | 5 | .
Cc1cccc(CCNC(=O)Cn2ncc3c(=O)oc4ccccc4c32)c1 | . | . | 2 | .
CCCc1c(C(=O)NNc2cc(C(F)(F)F)ccc2Cl)cnn1-c1ccccc1 | ? | ? | -66* | ?
SMILES | Pf growth 48h | HCV inh | HCMV antiviral | Pf growth 96h
Cc1oc(-c2ccc(Cl)cc2)nc1CN1CCCC(C(=O)NCc2ccccn2)C1 (configuration not stated) | 11% | ? | ? | 26%
O=C(NCCO)/C(=C/c1ccc(Br)cc1)NC(=O)c1cccs1 | 5% | 17% | -8 | -1%
Cc1ccccc1OCCC(=O)Nc1ccc(N2CCOCC2)cc1N1CCOCC1 | ? | ? | -19 | -7%
CN(Cc1ccc(-n2cccn2)cc1)C(=O)c1cnn2c1NC(c1ccco1)CC2C(F)(F)F (configuration not stated) | ? | 11µM* | 28 | ?
COC(=O)CCC(=O)Nc1cc(OC)c(OC)cc1Cc1nccc2cc(OC)c(OC)cc12 | 5% | 4% | 50 | 22%
Cc1oc2ncn(CC(C)C)c(=O)c2c1C(=O)NC(C)c1ccccc1 (configuration not stated) | . | . | -1 | .
Cc1onc(-c2ccccc2)c1C(=O)N1CCC(C)(C(=O)NS(=O)(=O)C2CC2)C1 (configuration not stated) | . | . | -4 | .
CN(C)CC(C)(C)CNC(=O)C1CCN(CCCc2ccccc2)CC1 | ? | 13µM* | 23 | ?
CCN1CCN(c2ccc(S(=O)(=O)N3CCCCC3)cc2NC(=O)Cc2ccccc2)CC1 | ? | ? | -14 | ?
CCOC(=O)c1ccccc1Nc1cn(C(C)=O)c2ccccc12 | . | 0% | -3 | ?
O=[N+]([O-])c1ccc(OCC(O)CN(CCO)CCO)cc1 (configuration not stated) | 37% | 8% | -16 | 46%
CN(C)c1ccc(/C=N/NC(=O)c2ccccc2)cc1 | 60% | -15% | 25 | 37%
COc1ccccc1C(=O)N(CCC1CCCN1C)c1nc2ccccc2s1 (configuration not stated) | 145% | 9% | -77* | 14%
COc1cccc(CN(C)C(=O)CN2C(=O)NC(c3ccccc3)(c3ccccc3)C2=O)c1OC | ? | -19% | 120 | 12µM*
COc1ccc(-c2cnc(C)o2)cc1S(=O)(=O)Nc1c(C)cc(C)cc1C | . | . | -5 | .
Cc1nn(-c2ccccc2)nc1C(=O)Nc1cccc(C(=O)NC2CC2)c1 | . | . | -4 | .
O=C(c1cc([N+](=O)[O-])ccc1Cl)N1CCN(c2ccccc2)CC1 | 29% | 2% | 1 | -1%
C=C(C)CSc1nc2ncccc2[nH]1 | 3% | 5% | 55 | -22%
O=c1cc(C(F)(F)F)[nH]c2c(OC(F)(F)F)cccc12 | 3% | 11% | -95* | ?
Cc1ccc(C(=O)Nc2nc3ccccc3c(=O)s2)cc1 | 20% | 8.9µM* | -23 | 17%
COc1ccc2cc(-c3cc(C(=O)O)c4ccccc4n3)ccc2c1 | -32% | 18% | -61* | 44%
COc1ccc(/C=N/Nc2nc(N3CCCCC3)nc(N3CCCCC3)n2)cc1[N+](=O)[O-] | ? | 3.5µM* | -74* | 47%
COc1cc(CN2CCCC(N3CCN(c4ccc(F)cc4)CC3)C2)ccc1F (configuration not stated) | 2.1µM* | -11% | -8 | 0.66µM*
Cc1ccc(NC(=O)Cn2c(=O)c3cc(Cl)ccc3n3nncc23)cc1 | . | . | 8 | .
Cc1ccc2c(CN3CC(C)CC(C)C3)cc(=O)oc2c1C (configuration not stated) | ? | ? | 49 | 15µM*
CCn1c(=O)cc(SCC(=O)N2CCN(C(=O)c3ccco3)CC2)c2ccccc21 | -14% | -19% | 111 | 5.9µM*
Oc1ccc2ccccc2c1CNc1ccccc1 | . | 2% | 9 | .
CCc1ccc(CNC(=O)c2cnc3sc(N4CCCCC4)nn3c2=O)cc1 | . | . | 14 | .
CCC(=O)Nc1cccc(NC(=O)CSc2nnnn2Cc2ccccc2)c1 | 27% | -4% | -27 | 2.1µM*
